Measurements as given in the supplement of paper PMC6555819.

How the values were obtained:
Test in all cases: PBM binding z-score (relative to random genomic background probes); higher = stronger binding; sequences stand for … in GC…GCGATTGACAGCGTAGAATGAAGG
[1] = system: FXR:RXRa (NR concentration 270 nM, RXRa partner concentration 90 nM)
Outline: (§1)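 Custom Agilent 4×180K protein-binding microarrays carried double-stranded probes, each with a 34-nt variable region. These regions held direct-repeat seeds, single-nucleotide variants, half-site ablations and random human genomic background sequences. Ligand-free nuclear receptor dimers were incubated on the arrays for 1 h, antibodies against each partner (one per run) detected binding, and scanned fluorescence was regression-normalized. Binding z-scores take the random background probes as reference.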

[2] = system: LXRa:RXRa (NR concentration 270 nM, RXRa partner concentration 90 nM)
Outline: as §1

[3] = system: LXRa homodimer (NR concentration 270 nM)
Outline: as §1

[4] = system: LXRb:RXRa (NR concentration 270 nM, RXRa partner concentration 90 nM)
Outline: as §1

[5] = system: LXRb homodimer (NR concentration 270 nM)
Outline: as §1

[6] = system: PPARa:RXRa (NR concentration 270 nM, RXRa partner concentration 90 nM)
Outline: as §1

[7] = system: PPARg:RXRa (NR concentration 180 nM, RXRa partner concentration 90 nM)
Outline: as §1

[8] = system: PPARg:RXRa 270nM:90nM, anti-RXR (NR concentration 270 nM, RXRa partner concentration 90 nM)
Outline: as §1

[9] = system: PPARg:RXRa 30nM:10nM, anti-RXR (NR concentration 30 nM, RXRa partner concentration 10 nM)
Outline: as §1

[10] = system: PPARg:RXRa 90nM:30nM, anti-RXR (NR concentration 90 nM, RXRa partner concentration 30 nM)
Outline: as §1

[11] = system: PPARg:RXRa DBDmut IVT, anti-RXR (DBD mutation: RXRa K156A/R161A, NR concentration 270 nM, RXRa partner concentration 90 nM)
Outline: as §1

[12] = system: PPARg:RXRa IVT, anti-PPARg (NR concentration 270 nM, RXRa partner concentration 90 nM)
Outline: as §1

[13] = system: PPARg DBDmut:RXRa IVT, anti-PPARg (DBD mutation: PPARg1 K132A/R137A, NR concentration 270 nM, RXRa partner concentration 90 nM)
Outline: as §1

[14] = system: PPARg DBDmut IVT, anti-PPARg (DBD mutation: PPARg1 K132A/R137A, NR concentration 270 nM)
Outline: as §1

[15] = system: PPARg homodimer (NR concentration 180 nM)
Outline: as §1

[16] = system: PXR:RXRa (NR concentration 270 nM, RXRa partner concentration 90 nM)
Outline: as §1

[17] = system: PXR homodimer (NR concentration 270 nM)
Outline: as §1

[18] = system: RARa:RXR (NR concentration 270 nM, RXRa partner concentration 90 nM)
Outline: as §1

[19] = system: RARa homodimer (NR concentration 270 nM)
Outline: as §1

[20] = system: RARb:RXRa (NR concentration 270 nM, RXRa partner concentration 90 nM)
Outline: as §1

| Sequence | PBM binding z-score [1] | PBM binding z-score [2] | PBM binding z-score [3] | PBM binding z-score [4] | PBM binding z-score [5] | PBM binding z-score [6] | PBM binding z-score [7] | PBM binding z-score [8] | PBM binding z-score [9] | PBM binding z-score [10] | PBM binding z-score [11] | PBM binding z-score [12] | PBM binding z-score [13] | PBM binding z-score [14] | PBM binding z-score [15] | PBM binding z-score [16] | PBM binding z-score [17] | PBM binding z-score [18] | PBM binding z-score [19] | PBM binding z-score [20] |
| --- | --- | --- | --- | --- | --- | --- | --- | --- | --- | --- | --- | --- | --- | --- | --- | --- | --- | --- | --- | --- |
| CCTACTGGGCCATCAGGTTATTGATATCAACGTT | 0.0751 | -0.156 | 0.178 | 0.293 | -0.502 | 0.918 | 1.23 | 1.98 | 0.473 | 1.4 | 4.67 | 4.48 | 0.284 | 0.0128 | 0.249 | -0.153 | -0.0218 | -0.124 | 0.0589 | 0.589 |
| ATATGTAGGTTATCGGATCATTCAGTTTGCGCAT | 0.778 | 1.32 | 0.544 | 0.974 | 0.803 | 3.32 | 4.5 | 4.3 | 2.14 | 3.56 | 7.18 | 6.73 | 2.24 | 2.07 | 1.46 | 0.908 | 0.884 | 1.05 | 1.48 | 0.993 |
| GATACAGGGTCTAGGCCAGAGTACGCGTATTGAT | -0.772 | -0.631 | -0.516 | -0.894 | -1.47 | -0.516 | 0.629 | 0.0439 | -0.269 | -0.108 | -0.37 | 0.257 | -1.76 | -0.427 | -0.543 | -0.687 | -0.433 | -0.694 | -0.222 | 0.0286 |
| ATATGTAGGTTACACCCGGGTCATTCAGGCTATG | 2.03 | 4.01 | 1.46 | 3.12 | 0.769 | 4.84 | 6.51 | 5.36 | 3.01 | 4.69 | 7.06 | 7.68 | 2.55 | 1.68 | 1.71 | 3.62 | 1.57 | 3.89 | 0.619 | 2.35 |
| TCTGCTAGGGCAGTTGGTCAGCTAACGAGCTGCC | -0.253 | -0.634 | -0.708 | -0.857 | -0.624 | -0.359 | -0.953 | 0.135 | 0.729 | 0.414 | 1.38 | 0.996 | -0.206 | -0.384 | -0.702 | -0.671 | -0.958 | -0.138 | -1.3 | 1.14 |
| ACTAGTTGGTCAGATGAGGTCACACACAATTCGG | 3.83 | 3.41 | 2.89 | 3.36 | 0.869 | 3.74 | 2.28 | 2.43 | 0.846 | 1.63 | 1.63 | 2.78 | 1.26 | 1.93 | 3.45 | 5.55 | 2.21 | 4.72 | 2.3 | 3.3 |
| CGTCCAAGGTCAGGGTCAGTGAAAGAGACTCGAA | 6.11 | 3.93 | -0.0372 | 3.66 | 0.128 | 5.11 | 4.59 | 4.52 | 1.28 | 2.98 | 2.17 | 3.09 | 0.335 | -0.416 | 2.66 | 3.7 | 0.71 | 4.22 | 1.34 | 5.2 |
| CCTACTGGGCTACGAAAGGTCATTGATTCAGTGA | 3.53 | 6.04 | 6.54 | 4.66 | 0.251 | 4.28 | 2.77 | 4.36 | 2.08 | 3.64 | 3.98 | 3.65 | -0.45 | 0.321 | 3.32 | 5.08 | 1.74 | 5.44 | 0.708 | 3.88 |
| CCTCGGAGGATAACAGGAGGTCAGAGCTGCCAGA | 0.758 | 2.44 | 2.34 | 1.24 | -0.35 | 1.61 | 0.275 | -0.114 | -0.739 | -0.596 | -0.616 | 0.0476 | -0.938 | -1.92 | 1.75 | 1.78 | 0.657 | 2.39 | 0.565 | 1.99 |
| TCTATTAGTTGATTAGGGCAACCCAAACAGCGGA | 0.851 | 0.543 | 0.334 | 0.826 | 0.771 | 1.09 | 0.509 | 1.97 | 3.86 | 2.89 | 1.83 | 1.56 | 1.32 | 1.89 | 0.811 | 0.65 | 0.299 | 0.776 | 1.44 | 0.917 |
| TCAGACAGGTGAAGGTTACTCAGGTACGCAGTCG | 1.24 | 3.55 | 0.607 | 2.38 | 0.0683 | 1.81 | 1.06 | 2.39 | 3.71 | 2.81 | 2.66 | 1.5 | 0.0117 | 0.759 | 1.02 | 1.38 | 0.43 | 1.55 | 0.589 | 1.83 |
| CAAACTAGGTCACCGAGGTCAAAGTCCGTGCGTA | 7 | 6.22 | 5.91 | 5.75 | 1.25 | 6.56 | 10.2 | 8.39 | 6.43 | 8.33 | 8.69 | 9.03 | 4.5 | 2.89 | 5.36 | 6.93 | 12.2 | 7.45 | 1.57 | 5.18 |
| TATCCTAGGTCATTCAGGGGCCAGTATAGAAAGC | 5.25 | 5.67 | 4.76 | 3.96 | 4.11 | 4.18 | 3.29 | 3.8 | 1.64 | 3.05 | 4.17 | 4.85 | 1.68 | 2.21 | 3.21 | 3.08 | 0.861 | 3.84 | 1.26 | 4.08 |
| CCGACTGGGGCAAGCTTACCATAACGCACAGCCA | -0.512 | -0.683 | -0.49 | -0.277 | -1.15 | 0.0607 | 0.938 | 0.116 | -0.5 | -0.274 | 3.86 | 2.37 | -0.563 | -1.13 | -0.678 | -0.729 | -0.611 | -0.807 | -0.606 | 0.697 |
